# Screens as filed in PubChem.
# Rows were chosen to be rich in hits. Some 1% of all compounds tested hit in one or more screens of this group.
# RN4220 kill = S. aureus RN4220 growth inhibition. inhibition, % (no concentration beside the values). OD600, 16 h. 330,000 compounds, 0.33% hits; in the data active = inhibition above about 85%
# Mtb hypoxia inh = Mtb hypoxia fluorescent reporter inhibition | fluorescence inhibition, % (concentration not given with the values) | AID 1159583 | M. tuberculosis hypoxia-regulated fluorescent reporter, fluorescence | 300,000 compounds, 0.1% hits; in the data active = fluorescence inhibition mostly above about 23%, no sharp cut-off; inactive = mostly below about 17%
# ugtP null kill = compounds lethal to S. aureus RN4220 ugtP deletion mutant | 330,000 compounds, 0.54% hits | OD600 growth, 16 h | AID 1259309 | growth inhibition, % (test concentration not listed); in the data active = growth inhibition above about 68%
# PriA SSB inh = inhibitors of Klebsiella pneumoniae PriA binding to SSB C-terminal tail; AlphaScreen SSBct-PriA binding, biotinylated peptide; 430,000 compounds, 0.6% hits; inhibition, % at 33 µM; in the data active = inhibition mostly above about 37%, no sharp cut-off; inactive = mostly below about 20%
# Mtb betalactam = beta-lactam sensitization of Mtb H37Rv | M. tuberculosis H37Rv growth with meropenem, percent inhibition | inhibition, % at 25 µM | 330,000 compounds, 0.27% hits; call rule not given here;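 also: growth measured after seven days incubation then overnight dye step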
# A number is an active result; - = inactive; . = no result given; ! = not active in a repeat.
SMILES,RN4220 kill,Mtb hypoxia inh,ugtP null kill,PriA SSB inh,Mtb betalactam
O=C(C1CC=CCC1)N1CCC(c2cccs2)CC1 (stereo not given),.,.,.,-,.
CN(C)c1ccc(NC2=C(Cl)C(=O)c3ccccc3C2=O)cc1,-,-,-,64,-
Cc1ccc2sc(NNC(=O)c3c(F)cccc3F)nc2c1C,.,.,.,-,.
COc1ccc(C(O)CNC(=O)c2cc(C)cs2)cc1OC (stereo not given),.,.,.,-,.
O=C(COc1ccc(Cl)cc1)Nc1ccc2c(c1)CCCN2S(=O)(=O)c1cccs1,.,.,.,-,.
CCCN1CCCc2ccc(N)cc21,.,.,.,130,.
O=C(N/N=C\c1cccs1)c1cc(-c2cccc3ccccc23)n[nH]1,.,.,.,-,.
CC1C/C(=C/c2cccs2)C(=O)/C(=C/c2cccs2)C1 (stereo not given),-,-,90,-,-
O=C(c1ccco1)N1CCN(C(=O)c2c[nH]c(=O)n(Cc3ccccc3F)c2=O)CC1,.,.,.,-,.
CSCc1cc(N(C)c2ccccc2)nc(-c2ccccc2)n1,-,-,88.2,-,-
S=c1[nH]nc(-c2ccccn2)n1/N=C/c1ccccc1,.,.,.,.,-
O=C(c1ccccc1C(F)(F)F)N1CCN(c2ccc(-c3ccccn3)nn2)CC1,.,.,.,150.0,.
O=C(Cn1nc(C2CC2)c2cnn(-c3ccc(F)cc3)c2c1=O)N1CCc2ccccc21,.,.,.,-,.
COc1cc(NC(=O)Nc2cccc(Cl)c2)c(OC)cc1NC(=O)CN1CCCCC1,-,-,-,50,-
CCCN1CCCc2cc(CCNS(=O)(=O)c3cc(F)ccc3F)ccc21,.,.,.,68.0,.
O=C(COc1ccc(Cl)cc1)N1CCC(CN2C(=O)CNC2=O)CC1,.,.,.,-,.
CCCN1C(=O)C(=c2sc3nc(=O)c(Cc4ccc(C)cc4)nn3c2=O)c2ccccc21,.,.,.,-,.
COc1ccc2[nH]c3c(C)c4ccncc4c(C)c3c2c1,98.4,.,96.0,-,-
S=c1[nH]nc(-c2ccccn2)n1N=Cc1ccc(Br)s1,.,.,.,79,.
CSc1nc(Cl)c(Cc2ccc(OCC(C)C)cc2)c(N2CCOCC2)n1,-,-,94,-,-
CCCCCCn1c2c(c(=N)c3c1CCC3)CCC2,-,-,-,-,-
CN1CCN(NC(=O)CSc2cccc3cccnc23)CC1,.,.,.,91,.
Cc1nn(-c2ccc(Cl)cc2)c(=O)c2ccccc12,-,-,-,-,-
Cc1ccc(Cl)cc1N1CCN(C(=O)Cc2csc(NC(=O)c3cnccn3)n2)CC1,.,.,.,-,.
CCc1ccc(O)c2ncccc12,.,.,.,-,.
SMILES,RN4220 kill,Mtb hypoxia inh,ugtP null kill,PriA SSB inh,Mtb betalactam
CCCc1nnsc1C(=O)NCc1ccsc1,.,.,.,-,.
COc1cccc(NC(=S)NCc2ccc3c(c2)cc(C)n3C)c1,-,-,-,-,.
CCc1ccccc1NC(=O)NCCn1nc(-c2ccccc2)ccc1=O,.,.,.,-,.
CN(C)c1ccc(/C=N/N2C(=S)SC(C)(C)C2N(O)C(=O)Nc2ccc([N+](=O)[O-])cc2)cc1 (stereo not given),.,.,.,.,-
O=[N+]([O-])c1ccc(O)c(C=Nc2ccc3nc(-c4ccccc4)[nH]c3c2)c1,88,-,-,-,-
Cc1ccc(N=C2SC(C(=O)Nc3ccc(OC(F)(F)F)cc3)C(N)=C2C(=O)Nc2c(C)cc(C)cc2C)cc1 (stereo not given),100.0,-,100.4,-,-
Cc1ccn(CC(=O)NN=Cc2cc([N+](=O)[O-])ccc2O)n1,93,-,83,-,.
NS(=O)(=O)c1ccc(CCNC(=O)C(=O)NCC2OCCN2C(=O)c2ccc3c(c2)OCO3)cc1 (stereo not given),-,-,-,-,-
O=C(Cn1nc2ccccc2n1)NN=Cc1cc([N+](=O)[O-])ccc1O,95,-,88,-,.
O=C(CCc1ccccc1)Nc1ccccc1[N+](=O)[O-],-,-,-,-,-
COc1cccc(-n2nc(-c3nc(-c4ccc5c(c4)OCO5)no3)c3ccccc3c2=O)c1,.,.,.,-,.
Cc1ccccc1-c1ccc(N2CCC(C(=O)NC3CC3)CC2)nn1,.,.,.,-,.
CCCN1CCCc2cc(CCNC(=O)C(=O)Nc3cc(F)ccc3F)ccc21,.,.,.,-,.
O=C(CCCS(=O)(=O)c1ccc(Cl)cc1)Nc1nc(-c2ccccn2)cs1,.,.,.,33,.
Clc1ccc(/C=C/c2nc3ccccc3[nH]2)c(Cl)c1,-,-,91.6,-,-
COC1=C(Nc2ccccc2OC)C(=O)c2ccccc2C1=O,-,-,-,68,-
COc1cccc([C@H](CNC(=O)c2cccc(Cl)c2)N2CCOCC2)c1,.,.,.,-,.
COc1ccc2nc(-c3ccc(NC(=O)Nc4cccs4)cc3)cn2n1,.,.,.,-,.
O=C(Nc1ccc2c(c1)OCO2)c1ccc(N2CCCC2)c([N+](=O)[O-])c1,-,-,-,39.0,-
CC(=CC(=O)c1ccc(Br)cc1)NCc1ccccc1,.,.,.,-,.
O=C(CN1CCN(c2ccccc2F)CC1)N1CCc2ccccc21,-,-,-,-,-
COc1ccc2nc(N3CCC(O)CC3)c(C#N)cc2c1,-,.,-,-,-
Oc1cc(-c2cccnc2)cc2cccnc12,100,-,100,54,-
Cc1cc(S(=O)(=O)N2CCN(c3ccc4nnc(C)n4n3)CC2)ccc1F,.,.,.,-,.
Cc1cc(NC(=O)[C@H]2CCCN(c3ccc(-n4cncn4)nn3)C2)sn1,.,.,.,-,.
SMILES,RN4220 kill,Mtb hypoxia inh,ugtP null kill,PriA SSB inh,Mtb betalactam
Cc1cc(C)cc(N=c2c([N+](=O)[O-])nn(-c3ccc(Cl)cc3)n2O)c1,-,-,-,51,-
Cn1ccc2cc(C(=O)Nc3nc(-c4ccccn4)cs3)ccc21,.,.,.,110,.
CC(C)CC(=O)NC(=S)Nc1ccc(NC(=O)c2cccs2)cc1,-,.,83.1,-,-
CCCCCCCn1c2c(c(=N)c3c1CCC3)CCCC2,-,.,98.8,-,.
Cc1ccc(Cn2ccc(=O)c(Cc3c(Cl)cccc3Cl)c2C)cc1,100,-,101,-,-
Cc1nc(C(=O)Nc2nc(-c3ccccn3)cs2)nn1-c1ccc(F)cc1,.,.,.,90,.
N#CC(=NNc1ccc([N+](=O)[O-])cc1)C(=N)N1CCCCC1,-,42,-,-,.
O=[N+]([O-])c1c(C(Cl)Cl)nn(-c2ccccc2)c1N1CCCC1,-,-,-,50,-
Cc1ccc(/C(O)=C/C(=O)C(=O)NNC(=O)C(O)(c2ccccc2)c2ccccc2)cc1,-,-,-,.,-
COc1ccc(NC(=O)C(=O)NCC2CCN(C(C)C)CC2)c(OC)c1,.,.,.,-,.
CCCCCCCCCn1c2c(c(=N)c3c1CCC3)CCC2,100.4,-,100.6,-,-
O=C(/C=C/c1ccco1)NC(=S)Nc1ccccc1N1CCOCC1,-,-,98,-,-
Cc1cccc(-n2ncc3c(N(C)Cc4ccccc4)ncnc32)c1,-,-,-,104.2,-
O=c1oc2cc(Cl)ccc2n1CSc1nc2ccccc2s1,85.4,.,-,-,-
CNCC(CC1CCCCC1)NCC(CC(C)C)NCCc1cccc(C(F)(F)F)c1 (stereo not given),89,.,-,.,.
O=c1cc(-c2ccccc2)[nH]n1-c1nc2ccccc2s1,-,.,91,-,-
CC1(C)OC(=O)CC1C(=O)Nc1nc(-c2ccccn2)cs1 (stereo not given),.,.,.,104,.
O=C(/C=C/c1ccco1)NC(=S)Nc1cc(C(F)(F)F)ccc1N1CCOCC1,.,.,.,-,-
COc1cc(CCc2ccccc2)c(C(=O)O)c(O)c1C/C=C(/C)CCC=C(C)C,88.1,-,100.0,-,.
CCCc1nnsc1C(=O)NCCc1nc(C2CC2)cc(C(F)(F)F)n1,.,.,.,-,.
